Test [1] concerns the target human Peroxisome Proliferator-activated Receptor alpha (PPARa), PPARA (gene 5465) (UniProt Q07869). The test is described as follows: ATG_PPARa_TRANS: Attagene TRANS-FACTORIAL HepG2 Assay for human Peroxisome Proliferator-activated Receptor alpha (PPARa) (AID 2283001; active means hit-call score of the fitted dose curve at least 0.9, where 1 is the maximum). Summed up:
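Reporter transcripts quantified by RT-PCR plus capillary electrophoresis after 24 h treatment, fitted upward relative to DMSO. Cells: human HepG2 transiently carrying multiple GAL4-UAS reporter units driven by NR-Gal4 chimeras.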

Read-out in test [2]: Intercellular Adhesion Molecule 1 (ICAM1), ICAM1 (gene 3383)
The test can be described thus: BSK_3C_ICAM1: BioMAP Diversity Plus: 3C Assay for Intercellular Adhesion Molecule 1 (ICAM1) Biomarker Activity (AID 2283003). Conditions: primary human endothelial cells (HUVEC); actives raise or lower the signal. Summed up:
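Chemicals are dosed onto primary human umbilical vein endothelium (3C system). After 24 h, ICAM-1 is measured by ELISA, and responses are fitted bidirectionally relative to DMSO.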

The nature of test [3]: BSK_3C_Proliferation: Cell Proliferation Assessment in the BioMAP Diversity Plus: 3C Assay (AID 2283006).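 On AC50: potency may reflect either rise or fall in cell number versus DMSO.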 Conditions: primary human endothelial cells (HUVEC). The method, boiled down:
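Cells (human umbilical vein endothelial, sub-confluent) receive test chemical; after 48 h they are fixed in 10% trichloroacetic acid, stained with 0.1% SRB and read at 560 nm. Activity is referenced to DMSO, fitting increases and decreases.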

Test [4] has as its target Peroxisome proliferator-activated receptor gamma (Homo sapiens) (UniProt P37231). The test can be described thus: ATG_PPARg_TRANS: Attagene TRANS-FACTORIAL HepG2 Assay for human Peroxisome Proliferator-activated Receptor-gamma (PPARg) (AID 2283007; active means hit-call score of the fitted dose curve at least 0.9, where 1 is the maximum). The method, boiled down:
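Multiplexed reporter transcription units in HepG2, 24 h dosing, reporter transcripts quantified by fluorescent RT-PCR and capillary electrophoresis. Increase over DMSO scored.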

The target in test [5] is Nuclear receptor subfamily 1 group I member 2 (Homo sapiens) (UniProt O75469). The test is described as follows: ATG_PXR_TRANS: Attagene TRANS-FACTORIAL HepG2 Assay for human Pregnane X Receptor (PXR) (AID 2283008; active means hit-call score of the fitted dose curve at least 0.9, where 1 is the maximum). Summed up: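 Transient HepG2 transfectants carrying multiplexed reporter transcription units; PXR activity read through a Gal4 chimera. 24 h exposure. RT-PCR/CE fluorescence; upward curve fit referenced to DMSO.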

Test [6] has as its target human Retinoid X Receptor beta (RXRb), RXRB (gene 6257) (UniProt P28702). The test is described as follows: ATG_RXRb_TRANS: Attagene TRANS-FACTORIAL HepG2 Assay for human Retinoid X Receptor beta (RXRb) (AID 2283013; active means hit-call score of the fitted dose curve at least 0.9, where 1 is the maximum). Summed up: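 Chimeric receptor-Gal4 activity was assessed in transiently transfected human HepG2 cells after 24 h exposure. Transcripts from GAL4-UAS reporters were quantified by fluorescent RT-PCR and capillary electrophoresis, with DMSO as negative control and baseline.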

Read-out in test [7]: E-selectin (Homo sapiens) (UniProt P16581)
The test is described as follows: BSK_3C_Eselectin: BioMAP Diversity Plus: 3C Assay for Eselectin Biomarker Activity (AID 2283015).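 On outcome: cell surface E-selectin protein quantified by ELISA 24 h after dosing.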 Particulars: primary human endothelial cells (HUVEC); actives raise or lower the signal. The method, boiled down:
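ELISA read-out of E-selectin on endothelial monolayers after 24 h chemical treatment. Human umbilical vein primary cells served as the system, with DMSO defining baseline activity for bidirectional fitting.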

Read-out in test [8]: Interleukin-1 alpha (IL1a), IL1A (gene 3552)
The test can be described thus: BSK_BE3C_IL1a: BioMAP Diversity Plus: BE3C Assay for Interleukin-1 alpha (IL1a) Biomarker Activity (AID 2283016). Particulars: primary human bronchial epithelial cells; actives raise or lower the signal. The method, boiled down: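 Signal from IL-1a ELISA, taken 24 h after chemical dosing of human bronchial epithelial cells, is compared with DMSO as baseline using bidirectional curve fitting.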

Read-out in test [9]: Monocyte Chemoattractant Protein-1 (MCP1), CCL2 (gene 6347)
The test can be described thus: BSK_3C_MCP1: BioMAP Diversity Plus: 3C Assay for Monocyte Chemoattractant Protein-1 (MCP1) Biomarker Activity (AID 2283017). Particulars: primary human endothelial cells (HUVEC); actives raise or lower the signal. The method, boiled down: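 ELISA read-out of MCP-1 from human umbilical vein endothelial cell cultures harvested 24 h post-dosing. Gain or loss of signal was fitted relative to DMSO.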

Read-out in test [10]: Monocyte Chemoattractant Protein-1 (MCP1), CCL2 (gene 6347)
The test is described as follows: BSK_4H_MCP1: BioMAP Diversity Plus: 4H Assay for Monocyte Chemoattractant Protein-1 (MCP1) Biomarker Activity (AID 2283018). Conditions: primary human endothelial cells (HUVEC); actives raise or lower the signal. The method, boiled down: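 Endothelial cells from umbilical vein were treated with test chemical, then after 24 h MCP-1 levels were quantified by ELISA; endpoint values came from bidirectional fitting with DMSO as baseline of activity.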

Read-out in test [11]: Human Leukocyte Antigen - DR isotype (HLADR), HLA-DRA (gene 3122)
The test is described as follows: BSK_3C_HLADR: BioMAP Diversity Plus: 3C Assay for Human Leukocyte Antigen - DR isotype (HLADR) Biomarker Activity (AID 2283019). Particulars: primary human endothelial cells (HUVEC); actives raise or lower the signal. Summed up: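 ELISA readout of surface HLA-DR on human umbilical vein endothelium, taken 24 h after chemical treatment. Gain- and loss-of-signal were both fitted relative to DMSO.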

Read-out in test [12]: Interleukin-8 (IL8), CXCL8 (gene 3576)
The test is described as follows: BSK_3C_IL8: BioMAP Diversity Plus: 3C Assay for Interleukin-8 (IL8) Biomarker Activity (AID 2283020). Conditions: primary human endothelial cells (HUVEC); actives raise or lower the signal. Summed up:
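Endothelial primary cells of human umbilical vein origin are dosed with chemical; after 24 h the IL-8 biomarker is measured by ELISA, and concentration–response is fitted in both directions versus DMSO.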

Read-out in test [13]: Monokine induced gamma interferon (MIG), CXCL9 (gene 4283)
The test is described as follows: BSK_3C_MIG: BioMAP Diversity Plus: 3C Assay for Monokine induced gamma interferon (MIG) Biomarker Activity (AID 2283021). Particulars: primary human endothelial cells (HUVEC); actives raise or lower the signal. The method, boiled down:
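Endothelial primary cells (human umbilical vein) are dosed with test chemical in the 3C system. MIG levels are measured by ELISA at 24 h and fitted in both directions relative to DMSO.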

Test [14] addresses human RAR-related Orphan Receptor beta (RORb), RORB (gene 6096) (UniProt Q92753). The test is described as follows: ATG_RORb_TRANS: Attagene TRANS-FACTORIAL HepG2 Assay for human RAR-related Orphan Receptor beta (RORb) (AID 2283010; active means hit-call score of the fitted dose curve at least 0.9, where 1 is the maximum). The method, boiled down: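 Transfect HepG2 with multiple GAL4-UAS reporter transcription units; dose chemicals for 24 h; isolate RNA, reverse-transcribe and PCR-amplify reporter sequences; label, digest and resolve fragments by capillary electrophoresis; fit increases relative to DMSO.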

Test [15] addresses Retinoic acid receptor RXR-alpha (Homo sapiens) (UniProt P19793). The test is described as follows: ATG_RXRa_TRANS: Attagene TRANS-FACTORIAL HepG2 Assay for human Retinoid X Receptor alpha (RXRa) (AID 2283012; active means hit-call score of the fitted dose curve at least 0.9, where 1 is the maximum). Summed up:
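Measures exogenous chimeric NR-GAL4 activity in transfected HepG2 liver cells after 24 h of dosing. Induced reporter mRNA was detected by RT-PCR with capillary electrophoresis, and gain of signal was analysed against DMSO.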

Test [16] deals with human Thyroid Receptor alpha (THRa1), THRA (gene 7067) (UniProt P10827). The test is described as follows: ATG_THRa1_TRANS: Attagene TRANS-FACTORIAL HepG2 Assay for human Thyroid Receptor alpha (THRa1) (AID 2283014; active means hit-call score of the fitted dose curve at least 0.9, where 1 is the maximum). Summed up:
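Reporter transcript induction, read by capillary electrophoresis of 6-FAM-labelled RT-PCR products, reflects activity of a transfected THRa1-Gal4 fusion in HepG2 liver cells. Cells were dosed for 24 h; activity was fitted in the positive direction against DMSO.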

The target in test [17] is Retinoic acid receptor alpha (Homo sapiens) (UniProt P10276). The test can be described thus: ATG_RARa_TRANS: Attagene TRANS-FACTORIAL HepG2 Assay for human Retinoic Acid Receptor alpha (RARa) (AID 2283005; active means hit-call score of the fitted dose curve at least 0.9, where 1 is the maximum). The method, boiled down:
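Reporter transcripts, measured by RT-PCR with fluorescent labeling and capillary electrophoresis after 24 h dosing, reflect activity of an exogenous human RARa–GAL4 fusion in transiently transfected HepG2. Fitted for increase relative to DMSO.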

In test [18] the target is human Retinoic Acid Receptor gamma (RARg), RARG (gene 5916) (UniProt P13631). The test is described as follows: ATG_RARg_TRANS: Attagene TRANS-FACTORIAL HepG2 Assay for human Retinoic Acid Receptor gamma (RARg) (AID 2283009; active means hit-call score of the fitted dose curve at least 0.9, where 1 is the maximum). Summed up:
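TRANS format measured activity of exogenous NR-GAL4 fusion (RARg) in transfected HepG2 liver cells after 24 h dosing. Induced reporter RNA was detected by RT-PCR/capillary electrophoresis fluorescence, analysed in the positive direction against DMSO.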

Test [19] has as its target human Peroxisome Proliferator-activated Receptor delta (PPARd), PPARD (gene 5467) (UniProt Q03181). The test is described as follows: ATG_PPARd_TRANS: Attagene TRANS-FACTORIAL HepG2 Assay for human Peroxisome Proliferator-activated Receptor delta (PPARd) (AID 2283002; active means hit-call score of the fitted dose curve at least 0.9, where 1 is the maximum). The method, boiled down:
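Read-out is induced reporter mRNA, quantified by RT-PCR with fluorescent labelling and capillary electrophoresis after 24 h dosing. Cells are HepG2 transiently carrying multiple GAL4-UAS reporter units driven by exogenous NR-GAL4 chimeras; DMSO serves as baseline.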

Test [20] addresses human Retinoic Acid Receptor beta (RARb), RARB (gene 5915) (UniProt P10826). The test is described as follows: ATG_RARb_TRANS: Attagene TRANS-FACTORIAL HepG2 Assay for human Retinoic Acid Receptor beta (AID 2283004; active means hit-call score of the fitted dose curve at least 0.9, where 1 is the maximum). The method, boiled down:
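Transient transfection of HepG2 with multiple reporter units → chemical dosing, 24 h → total RNA isolation → RT with oligo(dT) → reporter-specific PCR, 6-FAM primer extension, HpaI digest → capillary electrophoresis. Positive direction vs DMSO control.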

Inconclusive results are not listed. Activity calls are given as the source filed them. How the source made its calls, unless noted: active means hit-call score of the fitted dose curve at least 0.9, where 1 is the maximum; inactive means score below 0.9.

Sequence of human Peroxisome Proliferator-activated Receptor alpha (PPARa), PPARA (gene 5465) (Q07869 whole entry, looked up, the tested form may be a part): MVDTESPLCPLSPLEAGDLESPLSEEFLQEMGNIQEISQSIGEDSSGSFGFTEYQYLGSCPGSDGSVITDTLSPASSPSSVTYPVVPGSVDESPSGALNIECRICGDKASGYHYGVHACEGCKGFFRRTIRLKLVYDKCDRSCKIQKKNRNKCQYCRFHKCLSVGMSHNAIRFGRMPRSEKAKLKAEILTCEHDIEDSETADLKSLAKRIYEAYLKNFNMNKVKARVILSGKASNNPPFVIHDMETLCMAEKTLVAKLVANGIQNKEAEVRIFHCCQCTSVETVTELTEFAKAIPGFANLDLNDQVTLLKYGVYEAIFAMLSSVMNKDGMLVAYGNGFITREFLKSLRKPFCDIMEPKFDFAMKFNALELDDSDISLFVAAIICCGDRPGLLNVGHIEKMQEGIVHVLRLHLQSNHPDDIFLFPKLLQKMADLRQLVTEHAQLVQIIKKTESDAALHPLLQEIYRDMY
Sequence of human Retinoid X Receptor beta (RXRb), RXRB (gene 6257) (P28702 whole entry, looked up, the tested form may be a part): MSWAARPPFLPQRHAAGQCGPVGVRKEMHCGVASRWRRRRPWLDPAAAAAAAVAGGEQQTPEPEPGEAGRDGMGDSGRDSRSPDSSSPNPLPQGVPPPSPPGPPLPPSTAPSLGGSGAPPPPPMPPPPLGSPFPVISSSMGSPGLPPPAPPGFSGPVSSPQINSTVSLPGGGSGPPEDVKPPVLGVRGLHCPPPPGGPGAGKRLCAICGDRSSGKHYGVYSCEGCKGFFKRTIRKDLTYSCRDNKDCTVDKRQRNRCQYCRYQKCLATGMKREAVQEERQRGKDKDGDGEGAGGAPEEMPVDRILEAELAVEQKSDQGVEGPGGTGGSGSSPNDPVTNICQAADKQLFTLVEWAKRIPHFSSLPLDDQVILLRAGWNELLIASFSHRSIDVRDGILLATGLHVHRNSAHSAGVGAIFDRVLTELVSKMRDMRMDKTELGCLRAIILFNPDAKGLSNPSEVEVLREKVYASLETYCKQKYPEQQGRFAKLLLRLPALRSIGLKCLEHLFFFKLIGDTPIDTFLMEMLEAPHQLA
Sequence of Peroxisome proliferator-activated receptor gamma (Homo sapiens) (P37231 whole entry, looked up): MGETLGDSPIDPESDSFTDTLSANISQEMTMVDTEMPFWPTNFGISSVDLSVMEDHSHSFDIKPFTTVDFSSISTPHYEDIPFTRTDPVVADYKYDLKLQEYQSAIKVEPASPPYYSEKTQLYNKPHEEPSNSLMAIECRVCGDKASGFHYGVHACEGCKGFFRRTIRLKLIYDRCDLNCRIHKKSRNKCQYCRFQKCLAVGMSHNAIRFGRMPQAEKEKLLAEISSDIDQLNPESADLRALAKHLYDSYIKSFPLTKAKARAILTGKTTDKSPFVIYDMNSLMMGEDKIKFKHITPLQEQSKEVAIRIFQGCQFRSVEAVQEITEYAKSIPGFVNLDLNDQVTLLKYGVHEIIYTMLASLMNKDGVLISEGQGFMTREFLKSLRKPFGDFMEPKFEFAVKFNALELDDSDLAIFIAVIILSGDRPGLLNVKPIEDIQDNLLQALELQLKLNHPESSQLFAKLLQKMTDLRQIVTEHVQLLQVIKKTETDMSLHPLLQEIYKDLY
Sequence of Retinoic acid receptor RXR-alpha (Homo sapiens) (P19793 whole entry, looked up, the tested form may be a part): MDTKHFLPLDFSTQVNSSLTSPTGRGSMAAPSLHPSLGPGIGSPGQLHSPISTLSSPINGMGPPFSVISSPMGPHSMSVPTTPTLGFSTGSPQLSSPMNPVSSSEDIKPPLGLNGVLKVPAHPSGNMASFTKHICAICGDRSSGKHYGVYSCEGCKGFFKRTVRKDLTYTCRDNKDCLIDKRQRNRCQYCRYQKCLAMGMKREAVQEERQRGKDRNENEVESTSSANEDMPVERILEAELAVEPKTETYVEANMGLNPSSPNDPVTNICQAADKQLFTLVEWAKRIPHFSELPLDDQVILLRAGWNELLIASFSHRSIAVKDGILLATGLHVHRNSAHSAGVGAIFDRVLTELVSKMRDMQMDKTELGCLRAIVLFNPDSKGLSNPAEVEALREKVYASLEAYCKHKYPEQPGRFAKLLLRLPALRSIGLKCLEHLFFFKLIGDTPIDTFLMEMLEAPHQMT
Sequence of E-selectin (Homo sapiens) (P16581 whole entry, looked up): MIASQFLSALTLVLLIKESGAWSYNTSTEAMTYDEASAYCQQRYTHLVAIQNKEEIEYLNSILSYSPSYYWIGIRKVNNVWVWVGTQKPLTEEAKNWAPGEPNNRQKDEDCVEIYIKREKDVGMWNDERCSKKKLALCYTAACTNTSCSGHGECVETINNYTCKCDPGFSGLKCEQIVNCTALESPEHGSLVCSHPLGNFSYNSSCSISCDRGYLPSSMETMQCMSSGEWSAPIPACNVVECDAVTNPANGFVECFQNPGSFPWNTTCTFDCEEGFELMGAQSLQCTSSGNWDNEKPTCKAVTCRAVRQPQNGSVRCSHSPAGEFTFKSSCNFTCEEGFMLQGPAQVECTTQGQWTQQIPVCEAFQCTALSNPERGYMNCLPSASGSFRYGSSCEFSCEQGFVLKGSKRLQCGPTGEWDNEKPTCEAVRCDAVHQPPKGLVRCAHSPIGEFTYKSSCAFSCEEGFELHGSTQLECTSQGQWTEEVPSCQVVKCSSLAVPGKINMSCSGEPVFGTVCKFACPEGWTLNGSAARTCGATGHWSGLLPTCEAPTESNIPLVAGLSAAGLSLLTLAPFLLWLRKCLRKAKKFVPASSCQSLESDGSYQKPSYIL
Sequence of Nuclear receptor subfamily 1 group I member 2 (Homo sapiens) (O75469 whole entry, looked up, the tested form may be a part): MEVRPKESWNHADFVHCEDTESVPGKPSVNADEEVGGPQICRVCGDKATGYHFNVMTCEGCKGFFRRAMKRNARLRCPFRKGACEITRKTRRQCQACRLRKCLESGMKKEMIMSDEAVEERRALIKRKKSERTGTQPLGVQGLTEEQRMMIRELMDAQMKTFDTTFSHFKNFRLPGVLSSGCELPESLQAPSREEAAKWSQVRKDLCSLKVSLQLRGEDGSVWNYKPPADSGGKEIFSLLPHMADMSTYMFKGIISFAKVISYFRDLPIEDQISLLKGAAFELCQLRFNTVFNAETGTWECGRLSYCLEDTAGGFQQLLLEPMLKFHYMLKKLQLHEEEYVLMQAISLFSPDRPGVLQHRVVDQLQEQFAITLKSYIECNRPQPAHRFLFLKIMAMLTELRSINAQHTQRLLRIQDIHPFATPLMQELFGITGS
Sequence of Retinoic acid receptor alpha (Homo sapiens) (P10276 whole entry, looked up, the tested form may be a part): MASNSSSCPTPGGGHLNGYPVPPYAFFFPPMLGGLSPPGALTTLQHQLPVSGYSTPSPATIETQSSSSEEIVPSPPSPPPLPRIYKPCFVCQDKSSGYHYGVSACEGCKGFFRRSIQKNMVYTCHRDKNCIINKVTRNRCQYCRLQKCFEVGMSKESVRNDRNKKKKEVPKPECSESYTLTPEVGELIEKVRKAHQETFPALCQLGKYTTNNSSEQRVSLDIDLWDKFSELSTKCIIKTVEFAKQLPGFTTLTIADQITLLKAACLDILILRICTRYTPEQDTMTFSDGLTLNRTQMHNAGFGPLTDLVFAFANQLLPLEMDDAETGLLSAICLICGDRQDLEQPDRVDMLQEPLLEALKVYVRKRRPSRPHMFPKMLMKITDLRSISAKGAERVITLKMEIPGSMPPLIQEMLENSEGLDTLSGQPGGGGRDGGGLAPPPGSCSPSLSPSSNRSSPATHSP
Sequence of human Thyroid Receptor alpha (THRa1), THRA (gene 7067) (P10827 whole entry, looked up, the tested form may be a part): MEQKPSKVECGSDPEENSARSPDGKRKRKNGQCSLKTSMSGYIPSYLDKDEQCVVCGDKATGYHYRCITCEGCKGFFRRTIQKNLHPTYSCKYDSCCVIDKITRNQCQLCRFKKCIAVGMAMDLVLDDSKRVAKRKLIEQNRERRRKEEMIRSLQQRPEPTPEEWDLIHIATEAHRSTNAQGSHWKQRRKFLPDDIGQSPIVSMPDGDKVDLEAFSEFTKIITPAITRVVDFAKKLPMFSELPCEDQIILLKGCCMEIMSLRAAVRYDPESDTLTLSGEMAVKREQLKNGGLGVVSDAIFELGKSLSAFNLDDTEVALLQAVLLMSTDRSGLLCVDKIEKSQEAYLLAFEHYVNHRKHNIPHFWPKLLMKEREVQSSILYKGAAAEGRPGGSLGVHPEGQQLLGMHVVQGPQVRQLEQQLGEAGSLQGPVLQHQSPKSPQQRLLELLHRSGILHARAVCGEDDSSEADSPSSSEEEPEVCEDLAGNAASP
Sequence of human Retinoic Acid Receptor gamma (RARg), RARG (gene 5916) (P13631 whole entry, looked up, the tested form may be a part): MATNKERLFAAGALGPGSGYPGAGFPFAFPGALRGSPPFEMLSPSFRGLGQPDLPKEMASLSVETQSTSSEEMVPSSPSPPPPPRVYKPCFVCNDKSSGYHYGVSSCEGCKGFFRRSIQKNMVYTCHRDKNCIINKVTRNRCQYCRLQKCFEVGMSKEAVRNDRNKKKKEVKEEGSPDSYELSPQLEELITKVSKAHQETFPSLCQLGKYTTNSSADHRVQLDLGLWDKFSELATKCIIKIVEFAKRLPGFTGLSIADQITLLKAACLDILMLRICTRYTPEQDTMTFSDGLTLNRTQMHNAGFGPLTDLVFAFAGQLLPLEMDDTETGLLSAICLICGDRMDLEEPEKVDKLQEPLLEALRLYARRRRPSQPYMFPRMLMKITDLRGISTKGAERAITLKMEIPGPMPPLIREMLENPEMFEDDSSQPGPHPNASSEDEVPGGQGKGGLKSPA
Sequence of human RAR-related Orphan Receptor beta (RORb), RORB (gene 6096) (Q92753 whole entry, looked up, the tested form may be a part): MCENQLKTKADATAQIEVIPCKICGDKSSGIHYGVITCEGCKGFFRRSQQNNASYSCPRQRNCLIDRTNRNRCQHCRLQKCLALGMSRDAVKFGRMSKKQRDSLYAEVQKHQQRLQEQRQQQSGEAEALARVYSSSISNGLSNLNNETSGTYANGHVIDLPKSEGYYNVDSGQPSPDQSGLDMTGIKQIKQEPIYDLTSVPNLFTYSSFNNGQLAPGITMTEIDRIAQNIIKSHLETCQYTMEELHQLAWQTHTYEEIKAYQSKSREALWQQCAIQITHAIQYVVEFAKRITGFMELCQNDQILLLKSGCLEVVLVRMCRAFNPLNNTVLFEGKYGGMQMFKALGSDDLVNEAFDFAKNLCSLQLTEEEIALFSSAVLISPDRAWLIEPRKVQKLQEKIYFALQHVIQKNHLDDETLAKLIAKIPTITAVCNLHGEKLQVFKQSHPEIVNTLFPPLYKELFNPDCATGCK

For the compound `COP(=S)(OC)SCN1C(=O)c2ccccc2C1=O`, the result in test [1], in [2], in [4], in test [5], in test [6] and in test [7] was inactive. In addition, the outcome in [8], in [9], in [10], in test [11], in test [12] and in test [13] was inactive. Besides, in test [3], the AC50 was 28.4 µM (active).
On to `CO[C@@H]1[C@H](OC(=O)NC(=O)CCl)CC[C@]2(CO2)[C@H]1[C@@]1(C)O[C@@H]1CC=C(C)C`, for which the result in test [1], in test [2], in [4], in test [5], in test [14] and in test [15] was inactive. The outcome in [6], in test [16], in test [8], in test [9], in test [10] and in test [12] was inactive. For the same compound, the outcome in test [13] was inactive. The AC50 in test [3] was 0.00962 µM (active); in [7], 5.16 µM (active); in test [11], 8.98 µM (active).
Turning to `COC(=O)Nc1nc2ccccc2[nH]1`, the compound was called inactive in test [1], in test [2], in test [17], in test [4], in [5] and in test [18]. Moreover, the compound was classed as inactive in test [14], in test [6], in test [16], in [7], in test [8] and in [9]. Also, the outcome in [10], in test [11], in test [12] and in test [13] was inactive. Moreover, in test [3], the AC50 is 9.95 µM (active).
Regarding `O=Cc1ccco1`, the call in test [1], in test [19], in test [2], in test [17], in test [3] and in test [18] was inactive. In addition, the outcome in test [15], in [6], in [7], in test [8], in test [9] and in test [10] was inactive. The outcome in test [11], in test [12] and in test [13] was inactive.
With `CCCCCCCCOC(=O)c1ccc(C(=O)OCCCCCCCC)c(C(=O)OCCCCCCCC)c1`, the outcome in test [1], in test [2], in test [20], in test [17], in [4] and in [15] was inactive. For the same compound, the outcome in test [7], in test [8], in test [9], in test [10], in [11] and in [12] was inactive. Further, in test [13], the outcome was inactive. Further, in [6], the AC50 was 65.4 µM (active).
With `C=CCc1ccc2c(c1)OCO2`, the compound was called inactive in test [1], in test [2], in [3], in [4], in test [5] and in [15]. In addition, the compound was called inactive in test [6], in test [7], in test [8], in [9], in test [10] and in test [11]. Further, the result in [12] and in test [13] was inactive.
For `c1ccc(N=Nc2ccccc2)cc1`, the compound was called inactive in test [1], in test [2], in test [3], in test [5], in [15] and in [6]. In addition, the result in [7], in [8], in [9], in [10], in [11] and in [12] was inactive. Moreover, the outcome in test [13] was inactive. In test [4], the AC50 is 43 µM (active).
`Nc1ccc(Cc2ccc(N)cc2)cc1`: the call in test [1], in [2], in [20], in [3], in [4] and in [15] was inactive. Besides, the compound was called inactive in test [16], in test [7], in [8], in test [9], in [10] and in test [11]. Moreover, the outcome in test [12] and in test [13] was inactive.

As a reminder, the AC50 is the concentration giving half of the maximal activity seen.

These data come from PubChem BioAssay (EPA / NIEHS).
